Bioassay records from PubChem BioAssay.
Pf growth 96h – inhibits malaria parasite growth, 96 h | P. falciparum luciferase reporter growth, 96 h | Potency, µM (highest dose often 28.7 µM), hits mostly inhibitors | 6.9% of 320,000 active
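Plates of compound plus infected erythrocytes (2% hematocrit, 0.05% parasitemia final) incubate 96 hours, 37 C, 5% CO2. Detection reagent added; reduced luminescence from the parasites' luciferase reporter flags inhibition.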
Cycloheximide cs – counter-screen hit for Shiga toxin inhibitors, cycloheximide; cell reporter, cycloheximide protein synthesis inhibition counterscreen; max response, %; 12% of 300,000 active; AID 2314; in the data active = max response mostly above about 13%, no sharp cut-off; inactive = mostly below about 14%; note: read at 38.3 µM for the half of the compounds with a filed dose
HCV inh – blocks hepatitis C virus; AID 651820; 3.4% of 340,000 active; Huh7.5.1 HCVcc-Cre infection, luciferase reporter, 44 h; Potency, µM (titrated, usually from 41.8 µM), hits mostly inhibitors
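After 44 h co-culture of compound, cells and HCVcc-Cre (~0.5 moi), substrate is added for 15 min at room temperature and luciferase measured over 15 sec. Cells were seeded at 1,000/well and pre-cultured 4 h.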
Shiga toxin inh – Shiga toxin inhibition. Vero cells, Shiga toxin protein synthesis inhibition reporter. inhibition, % at 38.7 µM. 9.2% of 290,000 active. AID 2315; in the data active = inhibition mostly above about 28%, no sharp cut-off; inactive = mostly below about 43%
AMA1-RON2 inh – disrupts binding of P. falciparum AMA1 to RON2. 0.2% of 360,000 active. Potency, µM (top dose mostly 58.2 µM), actives largely listed as inhibitors. AlphaScreen AMA1-biotinylated RON2 peptide binding; note: nearly all actives have a fitted effect of over 45% in size
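AMA1 (3D7) with his tag at 25 nM final met compounds first, then biotinylated RON2 peptide at 25 nM; detection used donor plus acceptor beads, 10 µg/mL apiece, read by AlphaScreen after 30 min at room temperature.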
Pf growth 48h – P. falciparum growth inhibition at 48 hours (one generation) | 5.9% of 310,000 active | P. falciparum luciferase growth in erythrocytes, 48 h | Potency, µM (top dose mostly 28.7 µM), most hits filed as inhibitors
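Compounds are pin-transferred into medium, infected erythrocytes (2% hematocrit, 0.1% parasitemia final) are added, and plates sit one parasite generation at 37 C in 5% CO2. Detection reagent is then added and luminescence measured.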
Numbers stand for hits; 0 = inactive; ? = inconclusive; - = no result given; [ ] = another dose, or the depositor's remark. Sampled rows, rich in hits. Any-hit rate of the full collection: about 21%. Unless noted, calls come from the whole dose curve; as a rule, active = well fitted curve in the direction sought with a large enough effect; inconclusive = small, poorly fitted or top-dose-only effect, or another doubt; inactive = no such curve, though single readings can be large; an effect the other way counts as inactive or inconclusive.

SMILES	Pf growth 96h	Cycloheximide cs	HCV inh	Shiga toxin inh	AMA1-RON2 inh	Pf growth 48h
O=C(Nc1ccc(Cl)cc1)C1Cc2c(-c3ccccc3)ccnc2O1 (centres undefined)	-	-	-	-	0	-
COc1ccccc1NC(=O)Cn1nc(C(F)(F)F)c2c1CCCC2	2.1µM	0	0	0	0	0
CCCCOc1ccc(NC(=O)CN2CCN(C(=O)OCC)CC2)cc1	?	0	0	0	0	9.28µM
CCCN(CCC)CCCNC(=O)c1cc2c(-c3ccc(Cl)cc3)nn(C)c2s1	-	0	-	0	-	-
Cc1ccc(CC(=O)NNC(=O)c2cccs2)cc1C	0	-	0	-	0	0
O=C(CNCc1cccc2ccccc12)Nc1ccccc1[N+](=O)[O-]	0	0	0	0	?	?
C=C(C)COc1ccc(-c2[nH]ncc2-c2ccc(OC)c(OC)c2)c(O)c1	2.33µM	0	2µM	0	0	1.85µM
CCCOc1ccc2cc(-c3ccccn3)c(=O)oc2c1	0	39	0	0	0	0
CC(C)CN=c1cc(-c2ccccc2)oc2ccc(Cl)cc12	0	35	?	0	0	?
NC(=O)c1cc[n+](CC(=O)NC(=O)Nc2ccccc2)cc1	0	-	0	-	0	0
COc1ccc(CN2CN(S(=O)(=O)c3cccs3)c3nc4ccccc4nc32)cc1	?	48	0	80	0	?
CC(NC(=O)C1CCCN1C(=O)CN)C(=O)O (centres undefined)	-	0	-	0	-	-
COc1ccccc1NC(=S)NC(=O)CCCOc1ccc(Cl)cc1Cl	0	0	0	0	0	-
O=C(CCCCCCCC(=O)N1CCCC1)N1CCCC1	-	-	0	-	0	-
Cc1ccc(Nc2ccc(C(=O)O)cc2N)cc1	?	22	0	0	0	0
COc1ccccc1CNC(=O)COC(=O)c1ccccc1SCC(=O)N1CCCC1	?	-	?	-	0	?
CC(C)(C)NC(=O)C(c1ccc(C#N)cc1)n1c(=O)c(-c2cc3ccccc3[nH]2)nc2ccccc21 (centres undefined)	-	-	-	-	0	-
Cc1cc(C)cc(NC(=O)c2cc(Cl)sc2Cl)c1	0	29.7	0	0	0[2.32 µM]	0
Cc1nnc(SCc2cc(=O)oc3cc(O)ccc23)n1Cc1ccccc1	2.1µM	0	0	0	0[11.6 µM]	?
CCC(CC)C(=O)Oc1c(C(=O)N(C)C)cccc1-c1ccccc1	-	-	0	-	0	-
Cc1cccc(/C(N)=N/OC(=O)c2ccc(Br)o2)c1	0	90.9	0	90.0	0	0
CN(C)S(=O)(=O)c1cccc(C(=O)Nc2ccccc2[N+](=O)[O-])c1	0	18	0	51	?	0
Cc1onc(-c2ccccc2Cl)c1C(=O)O/N=C(\N)c1ccc([N+](=O)[O-])o1	15µM	0	?	0	0	3.7µM
CC(C)CNC(=O)C1C(=O)Nc2ccccc2C(=O)N1C(C)(C)C (centres undefined)	-	-	-	-	0	-
Cn1c(=O)c2c(nc3n2CC(O)CN3c2ccc(O)cc2)n(C)c1=O (centres undefined)	0	0	0	0	0	0
SMILES	Pf growth 96h	Cycloheximide cs	HCV inh	Shiga toxin inh	AMA1-RON2 inh	Pf growth 48h
CN1CCc2c(sc(NC(=O)c3cc4cc([N+](=O)[O-])ccc4s3)c2C(N)=O)C1	?	0	-	0	-	?
O=[N+]([O-])c1ccc(COc2ccc(-c3[nH]ncc3-c3ccccc3)c(O)c2)cc1	6.57µM	0	0	0	0	13.1µM
CCC1OC(=O)CC(O)C(C)[C@@H](O[C@@H]2OC(C)[C@H](O[C@@H]3C[C@@](C)(O)C(O)C(C)O3)C(N(C)C)C2O)[C@H](CC=O)CC(C)C(=O)/C=C/C(C)=C/[C@@H]1COC1OC(C)C(O)C(OC)[C@@H]1OC (some centres undefined)	0.757µM	-	-	-	-	?
Cn1c(=O)oc2cc(NC(=O)CCl)ccc21	6.57µM	0	?	0	0	5.22µM
CC(NC(=O)NC(N)=O)(C(F)(F)F)C(F)(F)F	7.4µM	0	0	0	0	0
Cc1nnc(NC(=O)CSc2nnc3ncccn23)s1	0	0	0	0	0	0
COC(=O)c1c(-c2ccc(OC)cc2)oc2ccccc12	0	0	?	0	0	0
O=C(CSc1ccc(-c2cccc([N+](=O)[O-])c2)nn1)N1CCCC1	?	0	0	0	0	0
O=S(=O)(NCC1(N2CCOCC2)CCCCC1)c1ccc(Cl)cc1C(F)(F)F	?	0	0	0	0	?
C/C=C1\NC(=O)[C@H](C)NC(=O)[C@@H](NC(=O)[C@@H](Cc2ccc(O)cc2)NC(=O)[C@@H](NC(=O)/C(C)=C/C)C(C)C)[C@@H](C)OC(=O)[C@H](CCCCc2ccc(O)cc2)NC(=O)[C@@H](CCC(=O)O)NC1=O	-	-	0	-	0	-
CN1CCc2c(sc(NC(=O)c3ccc(S(=O)(=O)N4CCCCCC4)cc3)c2C(N)=O)C1	?	0	?	0	0	?
Cc1ccc(-c2nc3ccccc3n3nnnc23)cc1	0	0	?	0	0	0
c1ccc(-c2ccc(-c3csnn3)cc2)cc1	0	33	0	57	0	0
CC(C)NC(=O)C1(C)CN(S(C)(=O)=O)CC(=O)N1Cc1cccc(C(F)(F)F)c1 (centres undefined)	-	-	-	-	0	-
CNC(=O)c1c(NC(=O)c2ccc(S(=O)(=O)N3CCCCC3)cc2)sc2c1CCN(C(C)C)C2	8.3µM	0	0	0	0	10µM
O=C(Nc1ccc(F)c(Cl)c1)c1cncs1	0	0	0	0	0	0
CCCCC(=O)NC(c1ccc(N(C)C)cc1)c1ccc2cccnc2c1O (centres undefined)	0	0	3.98µM	0	0	?
Cc1ccc(NC(=O)Nc2ccc3c(c2)C(=O)OC3)cc1Cl	0	0	0	0	0	0
Cc1ccc(S(=O)(=O)N2C[C@H]3C(=O)C[C@@H](c4cccc(Cl)c4)N(S(=O)(=O)c4ccc(C)cc4)[C@H]3C[C@H]2c2ccc(Cl)cc2)cc1	-	-	-	-	0	-
O=C(N/N=C/c1ccc(F)cc1)c1ccccc1	0	32.7	0	125.7	0	0
CCCNNC(=O)C(O)(c1ccccc1)c1ccccc1	10µM	0	0	0	0[11.6 µM]	0
COc1ccccc1C(=O)C1CCCN(C(=O)c2ccc(C(C)=O)s2)C1 (centres undefined)	?	0	0	0	0	0
CC(C)NC(=O)C1(C)CCCN1C(=O)c1ccc2c(c1)C(C)(C)CCC2(C)C (centres undefined)	-	-	-	-	0	-
NC(=S)c1cc2ccc(O)cc2oc1=O	0	0	0	0	0	0
O=C(CC1C(=O)NCCN1C1CCCC1)NCc1cccc(OC(F)(F)F)c1 (centres undefined)	0	0	0	0	0	0
SMILES	Pf growth 96h	Cycloheximide cs	HCV inh	Shiga toxin inh	AMA1-RON2 inh	Pf growth 48h
COc1ccc(N2CCN(C(=O)c3cc4c(s3)-c3ccccc3S(=O)(=O)C4)CC2)cc1	?	0	10µM	0	0	0
COCCCNC1=C(C#N)C(=O)NC2(CCCC2)S1	-	-	-	-	0	-
COc1ccc(C(=O)C2CCCN(C(=O)COc3ccc(C(C)=O)cc3)C2)cc1F (centres undefined)	12µM	0	0	0	0	0
O=C(O)C1Cc2c([nH]c3ccccc23)C(c2ccc3c(c2)OCO3)N1 (centres undefined)	9.3µM	0	0	0	0	0
CCCc1nc2c(C)ccc(C)c2c(N)c1CC	9.3µM	0	?	0	0	13µM
CCCCC(=O)Nc1cccc(-c2nnc(-c3ccccc3)o2)c1	0	35	?	43	0	?
